Test results from PMC5540273 (PLoS ONE, 2017).

Tests used:
Settings in all cases: concentration: 1 μM, replicates: in singlicate; n = 1
CDKL3 = tested on: CDKL3
CDKL5 = tested on: CDKL5
CHEK1 = tested on: CHEK1
CHEK2 = tested on: CHEK2
CIT = tested on: CIT
CLK1 = tested on: CLK1
CLK2 = tested on: CLK2
CLK3 = tested on: CLK3
CLK4 = tested on: CLK4
CSF1R-autoinhibited = tested on: CSF1R-autoinhibited
CSF1R = tested on: CSF1R
CSK = tested on: CSK
CSNK1A1L = tested on: CSNK1A1L
CSNK1A1 = tested on: CSNK1A1
CSNK1D = tested on: CSNK1D
CSNK1E = tested on: CSNK1E
CSNK1G1 = tested on: CSNK1G1
CSNK1G2 = tested on: CSNK1G2
CSNK1G3 = tested on: CSNK1G3
CSNK2A1 = tested on: CSNK2A1
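Note: KINOMEscan kinase panel screen.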

COc1cc2nccc(Nc3ccc(OCc4ccc(NC(C)=O)cc4)cc3)c2cc1OC.Cl [GW440135]
%Inh (CDKL3): 20% | %Inh (CDKL5): 0% | %Inh (CHEK1): 0% | %Inh (CHEK2): 0% | %Inh (CIT): 0% | %Inh (CLK1): 8% | %Inh (CLK2): 0% | %Inh (CLK3): 10% | %Inh (CLK4): 0% | %Inh (CSF1R-autoinhibited): 25% | %Inh (CSF1R): 73% | %Inh (CSK): 0% | %Inh (CSNK1A1L): 15% | %Inh (CSNK1A1): 0% | %Inh (CSNK1D): 0% | %Inh (CSNK1E): 16% | %Inh (CSNK1G1): 0% | %Inh (CSNK1G2): 0% | %Inh (CSNK1G3): 15% | %Inh (CSNK2A1): 5%

Nc1ncnc2c1ncn2-c1cccc(F)c1 [SKF-97560]
%Inh (CDKL3): 0% | %Inh (CDKL5): 21% | %Inh (CHEK1): 17% | %Inh (CHEK2): 0% | %Inh (CIT): 6% | %Inh (CLK1): 22% | %Inh (CLK2): 0% | %Inh (CLK3): 0% | %Inh (CLK4): 0% | %Inh (CSF1R-autoinhibited): 19% | %Inh (CSF1R): 20% | %Inh (CSK): 0% | %Inh (CSNK1A1L): 0% | %Inh (CSNK1A1): 16% | %Inh (CSNK1D): 26% | %Inh (CSNK1E): 0% | %Inh (CSNK1G1): 0% | %Inh (CSNK1G2): 13% | %Inh (CSNK1G3): 0% | %Inh (CSNK2A1): 28%

Cc1nc(N(C)[C@H]2CN(C(=O)CC#N)CC[C@H]2C)c2cc[nH]c2n1
%Inh (CDKL3): 0% | %Inh (CDKL5): 6% | %Inh (CHEK1): 48% | %Inh (CHEK2): 0% | %Inh (CIT): 0% | %Inh (CLK1): 13% | %Inh (CLK2): 15% | %Inh (CLK3): 0% | %Inh (CLK4): 0% | %Inh (CSF1R-autoinhibited): 0% | %Inh (CSF1R): 13% | %Inh (CSK): 0% | %Inh (CSNK1A1L): 3% | %Inh (CSNK1A1): 0% | %Inh (CSNK1D): 0% | %Inh (CSNK1E): 0% | %Inh (CSNK1G1): 5% | %Inh (CSNK1G2): 0% | %Inh (CSNK1G3): 0% | %Inh (CSNK2A1): 0%
